# From the supplement of paper PMC11732987, “Enantioselective OTUD7B fragment discovery through chemoproteomics screening and high-throughput optimisation” (Communications Chemistry, 2025)
# Unmarked numbers belong to inactive results.
# Assays:
# Test in all cases: log2 ratio of Biotin-Ahx-Ub-VS probe labelling (fragment/DMSO); higher = less target engagement (more negative = stronger competition), active = hit call of the paper (q ≤ 0.05, log2 ratio ≤ -1)
# Details in all cases: compound concentration: 200 uM; treatment time: 3 h
# OTUD6B = target: T1, OTUD6B (UniProt Q8N6M0)
# T1 sequence (whole entry): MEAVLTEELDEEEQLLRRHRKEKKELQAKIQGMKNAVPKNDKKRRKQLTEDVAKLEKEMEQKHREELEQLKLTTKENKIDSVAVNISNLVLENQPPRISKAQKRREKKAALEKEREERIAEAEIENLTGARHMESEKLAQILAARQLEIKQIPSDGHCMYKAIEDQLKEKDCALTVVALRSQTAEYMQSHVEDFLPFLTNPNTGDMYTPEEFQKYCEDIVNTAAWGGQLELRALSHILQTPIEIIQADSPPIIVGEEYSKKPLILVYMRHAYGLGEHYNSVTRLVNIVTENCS
# Summary of the method: (§1)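 Average log2 ratios of fragment over vehicle were obtained by unpaired t-test from global-median-normalised Spectronaut label-free quantities. Proteins with ≥2 unique peptides were included. HEK293T lysate (495 µg per sample) was treated in triplicate with fragment at 200 µM or vehicle for 3 h, then with Biotin-Ahx-Ub-VS at 0.5 µM final for 1 h, and labelled DUBs were NeutrAvidin-enriched and run by diaPASEF LC-MS/MS.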
# OTUD7B = target: T2, OTUD7B (UniProt Q6GQQ9)
# T2 sequence (whole entry): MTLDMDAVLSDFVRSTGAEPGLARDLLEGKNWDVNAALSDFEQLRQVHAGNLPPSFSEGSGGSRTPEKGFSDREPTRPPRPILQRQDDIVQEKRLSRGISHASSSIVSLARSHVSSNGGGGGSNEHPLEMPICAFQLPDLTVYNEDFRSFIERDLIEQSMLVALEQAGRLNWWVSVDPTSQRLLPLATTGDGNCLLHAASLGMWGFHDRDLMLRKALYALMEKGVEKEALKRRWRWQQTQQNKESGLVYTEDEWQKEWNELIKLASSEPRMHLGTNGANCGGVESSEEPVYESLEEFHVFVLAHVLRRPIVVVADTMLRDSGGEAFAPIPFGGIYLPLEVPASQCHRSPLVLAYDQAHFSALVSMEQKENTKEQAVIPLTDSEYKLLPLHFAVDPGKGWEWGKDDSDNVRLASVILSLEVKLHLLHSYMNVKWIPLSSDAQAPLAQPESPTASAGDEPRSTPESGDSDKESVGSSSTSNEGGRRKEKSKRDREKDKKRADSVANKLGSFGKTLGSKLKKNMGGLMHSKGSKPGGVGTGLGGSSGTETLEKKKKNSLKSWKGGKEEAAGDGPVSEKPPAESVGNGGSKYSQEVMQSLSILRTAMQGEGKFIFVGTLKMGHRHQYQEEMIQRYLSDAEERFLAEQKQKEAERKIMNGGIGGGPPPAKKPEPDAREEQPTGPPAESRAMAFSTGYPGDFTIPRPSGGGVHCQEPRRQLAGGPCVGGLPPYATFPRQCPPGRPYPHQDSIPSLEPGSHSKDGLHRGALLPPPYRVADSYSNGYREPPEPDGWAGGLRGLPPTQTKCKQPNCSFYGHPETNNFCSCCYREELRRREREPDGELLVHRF
# Summary of the method: as §1
# PRPF8 = PRPF8 (UniProt Q6P2Q9)
# Summary of the method: as §1
# PSMD7 = target: T3, PSMD7 (UniProt P51665)
# T3 sequence (whole entry): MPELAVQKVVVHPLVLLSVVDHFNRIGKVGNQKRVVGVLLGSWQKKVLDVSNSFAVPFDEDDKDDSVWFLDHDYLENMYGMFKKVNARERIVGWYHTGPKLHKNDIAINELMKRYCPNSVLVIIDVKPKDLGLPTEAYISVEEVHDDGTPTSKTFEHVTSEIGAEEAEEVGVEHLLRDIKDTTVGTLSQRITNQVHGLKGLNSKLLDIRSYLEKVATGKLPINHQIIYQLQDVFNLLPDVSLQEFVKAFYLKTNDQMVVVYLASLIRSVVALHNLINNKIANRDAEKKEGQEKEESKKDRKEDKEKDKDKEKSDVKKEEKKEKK
# Summary of the method: as §1
# UCHL1 = UCHL1 (UniProt P09936)
# Summary of the method: as §1
# UCHL3 = target: T4, UCHL3 (UniProt P15374)
# T4 sequence (whole entry): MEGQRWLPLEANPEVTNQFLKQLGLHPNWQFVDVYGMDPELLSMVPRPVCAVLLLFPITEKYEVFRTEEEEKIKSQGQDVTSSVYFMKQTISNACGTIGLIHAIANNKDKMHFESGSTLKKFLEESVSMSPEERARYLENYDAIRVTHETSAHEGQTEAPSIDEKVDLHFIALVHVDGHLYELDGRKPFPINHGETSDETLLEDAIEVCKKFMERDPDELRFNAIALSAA
# Summary of the method: as §1
# UCHL5 = target: T5, UCHL5 (UniProt Q9Y5K5)
# T5 sequence (whole entry): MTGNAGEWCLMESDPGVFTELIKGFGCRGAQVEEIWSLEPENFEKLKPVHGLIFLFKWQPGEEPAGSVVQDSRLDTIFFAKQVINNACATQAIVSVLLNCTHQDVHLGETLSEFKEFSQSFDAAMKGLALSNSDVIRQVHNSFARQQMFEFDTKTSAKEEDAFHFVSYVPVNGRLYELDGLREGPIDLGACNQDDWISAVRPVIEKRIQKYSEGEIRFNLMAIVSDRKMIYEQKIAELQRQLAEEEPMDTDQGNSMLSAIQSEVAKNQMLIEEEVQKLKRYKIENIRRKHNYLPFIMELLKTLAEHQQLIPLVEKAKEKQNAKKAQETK
# Summary of the method: as §1
# USP10 = USP10 (UniProt Q14694)
# Summary of the method: as §1
# USP15 = target: T6, USP15 (UniProt Q9Y4E8)
# T6 sequence (whole entry): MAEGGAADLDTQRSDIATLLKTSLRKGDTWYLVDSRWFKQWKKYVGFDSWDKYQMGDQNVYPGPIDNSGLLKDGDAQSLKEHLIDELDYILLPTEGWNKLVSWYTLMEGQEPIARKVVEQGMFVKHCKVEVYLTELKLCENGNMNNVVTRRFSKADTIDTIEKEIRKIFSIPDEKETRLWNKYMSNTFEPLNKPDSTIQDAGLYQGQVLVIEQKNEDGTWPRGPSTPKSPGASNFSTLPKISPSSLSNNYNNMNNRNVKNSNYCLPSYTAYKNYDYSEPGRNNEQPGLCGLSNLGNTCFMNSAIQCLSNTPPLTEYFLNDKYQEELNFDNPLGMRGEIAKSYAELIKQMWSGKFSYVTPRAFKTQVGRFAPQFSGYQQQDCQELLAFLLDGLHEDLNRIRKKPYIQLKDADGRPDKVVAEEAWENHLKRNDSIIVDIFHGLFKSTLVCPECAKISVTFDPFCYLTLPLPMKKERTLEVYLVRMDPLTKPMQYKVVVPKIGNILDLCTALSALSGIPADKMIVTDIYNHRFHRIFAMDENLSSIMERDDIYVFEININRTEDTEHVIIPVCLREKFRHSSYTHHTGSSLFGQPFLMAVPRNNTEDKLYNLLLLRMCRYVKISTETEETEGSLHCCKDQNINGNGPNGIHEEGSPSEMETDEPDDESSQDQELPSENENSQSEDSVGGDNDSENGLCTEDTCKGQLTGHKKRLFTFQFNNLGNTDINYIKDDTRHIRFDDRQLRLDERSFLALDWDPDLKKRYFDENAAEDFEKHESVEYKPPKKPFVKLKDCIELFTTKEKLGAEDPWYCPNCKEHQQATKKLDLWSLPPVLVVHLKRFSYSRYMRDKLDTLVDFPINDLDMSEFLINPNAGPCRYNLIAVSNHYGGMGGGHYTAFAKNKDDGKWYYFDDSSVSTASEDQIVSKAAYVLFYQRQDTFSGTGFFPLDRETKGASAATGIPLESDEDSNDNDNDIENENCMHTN
# Summary of the method: as §1
# USP16 = USP16 (UniProt Q9Y5T5)
# Summary of the method: as §1
# Chain of UCHL1 (P09936 whole entry, looked up): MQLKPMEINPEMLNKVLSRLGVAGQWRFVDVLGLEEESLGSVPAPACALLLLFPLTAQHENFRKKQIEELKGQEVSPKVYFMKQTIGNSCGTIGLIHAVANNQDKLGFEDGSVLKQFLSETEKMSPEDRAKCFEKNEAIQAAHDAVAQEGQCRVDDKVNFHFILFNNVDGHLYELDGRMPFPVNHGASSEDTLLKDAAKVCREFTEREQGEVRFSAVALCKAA
# Chain of USP10 (Q14694 whole entry): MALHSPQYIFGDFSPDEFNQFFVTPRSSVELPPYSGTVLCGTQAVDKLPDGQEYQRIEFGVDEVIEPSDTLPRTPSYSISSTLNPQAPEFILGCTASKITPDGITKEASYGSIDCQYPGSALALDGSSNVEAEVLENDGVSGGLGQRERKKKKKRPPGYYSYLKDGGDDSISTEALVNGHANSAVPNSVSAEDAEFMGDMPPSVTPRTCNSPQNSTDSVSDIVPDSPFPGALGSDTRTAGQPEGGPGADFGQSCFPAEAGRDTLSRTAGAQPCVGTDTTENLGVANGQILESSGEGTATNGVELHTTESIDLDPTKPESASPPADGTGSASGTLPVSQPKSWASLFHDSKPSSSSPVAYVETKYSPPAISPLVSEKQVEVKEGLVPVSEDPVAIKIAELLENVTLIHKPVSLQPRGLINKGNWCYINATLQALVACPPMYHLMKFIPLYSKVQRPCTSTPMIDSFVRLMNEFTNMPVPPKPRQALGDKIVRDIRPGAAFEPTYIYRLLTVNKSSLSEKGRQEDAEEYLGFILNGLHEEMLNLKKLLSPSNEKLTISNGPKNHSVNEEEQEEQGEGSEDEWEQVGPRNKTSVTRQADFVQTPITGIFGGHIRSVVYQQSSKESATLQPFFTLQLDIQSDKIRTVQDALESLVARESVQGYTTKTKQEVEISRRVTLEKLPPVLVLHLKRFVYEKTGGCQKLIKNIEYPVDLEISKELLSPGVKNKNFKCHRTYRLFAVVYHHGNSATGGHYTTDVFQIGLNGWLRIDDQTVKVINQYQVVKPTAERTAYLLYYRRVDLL
# Chain of USP16 (Q9Y5T5 whole entry, looked up): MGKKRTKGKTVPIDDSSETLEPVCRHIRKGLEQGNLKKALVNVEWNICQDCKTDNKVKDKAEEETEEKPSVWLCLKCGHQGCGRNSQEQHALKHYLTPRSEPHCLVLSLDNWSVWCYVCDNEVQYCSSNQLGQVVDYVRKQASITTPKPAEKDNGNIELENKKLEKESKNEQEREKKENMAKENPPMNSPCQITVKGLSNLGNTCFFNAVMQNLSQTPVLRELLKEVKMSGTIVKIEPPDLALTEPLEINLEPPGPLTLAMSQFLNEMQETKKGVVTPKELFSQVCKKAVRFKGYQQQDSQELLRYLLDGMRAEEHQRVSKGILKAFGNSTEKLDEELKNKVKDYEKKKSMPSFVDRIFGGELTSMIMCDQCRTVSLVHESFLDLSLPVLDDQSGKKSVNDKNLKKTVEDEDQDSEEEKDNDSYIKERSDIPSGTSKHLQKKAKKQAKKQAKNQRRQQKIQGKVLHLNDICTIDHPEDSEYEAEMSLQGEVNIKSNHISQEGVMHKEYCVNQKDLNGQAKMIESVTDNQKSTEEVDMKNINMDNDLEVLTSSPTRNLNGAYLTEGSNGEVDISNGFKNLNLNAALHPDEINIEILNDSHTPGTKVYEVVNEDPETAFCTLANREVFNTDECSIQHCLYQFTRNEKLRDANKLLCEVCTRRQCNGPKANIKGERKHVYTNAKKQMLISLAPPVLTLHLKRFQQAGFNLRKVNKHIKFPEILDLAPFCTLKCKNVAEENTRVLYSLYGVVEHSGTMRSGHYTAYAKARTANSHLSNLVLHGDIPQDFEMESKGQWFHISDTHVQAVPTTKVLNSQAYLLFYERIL
structure (smiles),measurement,setting,value
O=C(CCl)N1CCCN(C(=O)c2ccc(Cl)cc2)CC1,log2 ratio of Biotin-Ahx-Ub-VS probe labelling,OTUD6B,-0.316
same,log2 ratio of Biotin-Ahx-Ub-VS probe labelling,OTUD7B,-0.767
same,log2 ratio of Biotin-Ahx-Ub-VS probe labelling,PRPF8,0.0935
same,log2 ratio of Biotin-Ahx-Ub-VS probe labelling,PSMD7,-0.253
same,log2 ratio of Biotin-Ahx-Ub-VS probe labelling,UCHL1,-1.68 (active)
same,log2 ratio of Biotin-Ahx-Ub-VS probe labelling,UCHL3,0.267
same,log2 ratio of Biotin-Ahx-Ub-VS probe labelling,UCHL5,-0.389
same,log2 ratio of Biotin-Ahx-Ub-VS probe labelling,USP10,0.0223
same,log2 ratio of Biotin-Ahx-Ub-VS probe labelling,USP15,-0.429
same,log2 ratio of Biotin-Ahx-Ub-VS probe labelling,USP16,-0.13
